We go through 59 compounds from PubChem BioAssay AID493248 (Broad Institute, 2011).

Among all 2,300 compounds or so, about 1,400 (61%) were called active. About 7% were inconclusive and are not listed. No rule for the calls is given here. So high a share suggests a set chosen from earlier hits. Only a sample is shown. Entries with a potency or affinity are not part of this list.

Sequence of FAD-linked sulfhydryl oxidase ALR (Homo sapiens) (P55789 whole entry, looked up): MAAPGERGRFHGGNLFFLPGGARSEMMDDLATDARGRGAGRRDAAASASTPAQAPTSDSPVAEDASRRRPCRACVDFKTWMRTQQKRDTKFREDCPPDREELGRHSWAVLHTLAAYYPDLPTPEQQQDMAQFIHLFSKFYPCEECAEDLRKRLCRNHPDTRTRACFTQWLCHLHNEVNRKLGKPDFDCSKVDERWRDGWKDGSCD

This assay addresses FAD-linked sulfhydryl oxidase ALR (Homo sapiens) (UniProt P55789). The assay is described as follows: ALR-catalysed DTT oxidation blockers – biochemical, H2O2 detection, luminescence, cherry-pick, dose response (AID 493248). As to conditions: purified ALR, H2O2 HRP-luminol luminescence; at 10 µM (top of the series).
On to `Cc1cc(C(=O)NC2CCCc3c2cnn3-c2ccc(C)c(C)c2)no1` (centres undefined), for which the activity change, negative = inhibition is -8.68%.
The same measure for `O=c1[nH]c(/C=C\c2ccccc2F)nc(O)c1[N+](=O)[O-]`: -17.7%; for `O=C(CNS(=O)(=O)c1ccccc1)N/N=C/c1ccc(O)cc1`: -113%.
Regarding `CC1CC(C)CN(C(=O)c2ccc(-c3ccc([N+](=O)[O-])cc3)o2)C1` (centres undefined), the activity change, negative = inhibition was -37.5%.
On to `Cc1nc2cccc(C(=O)Oc3ccc([N+](=O)[O-])cc3)c2o1`, for which the activity change, negative = inhibition is -34.6%.
Under `O=C(NCc1cccs1)C1CCN(S(=O)(=O)c2cccc3cccnc23)CC1` stands 3.4%; under `CCN(CCNC(=O)CN(C)S(=O)(=O)c1cccc2nsnc12)c1ccccc1`, -59.9%.
The same measure for `CCCCN(CCCC)c1ccc(C(=O)c2ccccc2C(=O)O)c(O)c1`: -56.2%.
Under `CC/C(=N\NC(=O)CCC(=O)NCc1ccccc1)c1ccc(O)cc1` stands -98.7%; under `Cc1ccc(N=c2oc3cc(O)ccc3cc2C(N)=O)cc1`, -84.9%; under `Cc1nn(C)c(C)c1Sc1ccccc1N`, -14.3%.
On to `Cc1nc(N2CCN(c3ccccc3)CC2)[nH]c(=O)c1C`, for which the activity change, negative = inhibition was -42.3%.
Regarding `Nc1ccc2oc(=O)c(-c3ccccc3)cc2c1`, the activity change, negative = inhibition is -86.7%.
Consider `Cc1ccc(N2CCN(C(=O)N3CCCC3)CC2)cc1C`, for which the activity change, negative = inhibition is -10.1%.
The same measure for `COc1cccc(CNc2nc3ccccc3n2CCN2CCCCC2)c1OC`: -11.4%.
For the compound `Cn1ccnc1SCc1cccc([N+](=O)[O-])c1`, the activity change, negative = inhibition was 7.58%.
For the compound `COc1cc(/C=C2\SC(=S)N(NC(C)=O)C2=O)ccc1OC(=O)c1ccco1`, the activity change, negative = inhibition is -26.5%.
The same measure for `COc1ccc(S(=O)(=O)N2Cc3ccccc3CC2C(=O)Nc2ccc(O)cc2)cc1OC` (centres undefined): 349%; for `Cc1cc(NC(=O)c2ccco2)sc1C`: -98.7%; for `CSc1cccc(NC(=O)c2ccco2)c1`: -98.6%.
The same measure for `COc1ccc(SCCc2ccncc2)cc1`: -20.1%; for `O=C(C1CCC1)N1CCN(c2ccc(Cl)cc2)CC1`: -43.9%.
The same measure for `CCCC(=O)N1c2ccc(-c3csc(N)n3)cc2CC1C` (centres undefined): -16.4%.
Regarding `Cc1cc(N/N=C/c2ccccc2F)c2ccccc2n1`, the activity change, negative = inhibition was -22.6%.
Under `Cc1cc(N/N=C/c2ccco2)c2ccccc2n1` stands -3.59%.
Under `CC(=O)N1CCN=C1SCc1ccc(Cl)cc1` stands -8.99%.
The same measure for `O=C(Cn1cnc2ccccc21)N/N=C/c1ccccn1`: 0.505%; for `S=c1[nH]ncn1/N=C/c1ccccc1`: -73%.
As for `COc1ccc(NC(=O)Nc2ccc3nccnc3c2)cc1`, the activity change, negative = inhibition is 105%.
The same measure for `Cc1oc(C(=O)Nc2ccc(C(=O)O)cc2)cc1COc1ccccc1`: -25.3%; for `Cc1ccc(N(C(=O)c2ccc(Br)o2)C2C=CS(=O)(=O)C2)cc1` (centres undefined): -13.3%.
Under `CC1=C(C)CS(=O)N(S(=O)(=O)c2ccccc2)C1` (centres undefined) stands -41.8%; under `O=C(Cc1c(C(=O)O)[nH]c2ccccc12)NCCN1CCN(c2cccc(Cl)c2)CC1`, -54.4%; under `O=C(NCCN1CCN(c2ccccc2)CC1)c1cccc(Cl)c1`, -76.5%.
The same measure for `CC(C)CN(CC(C)C)c1nnc(N)s1`: 16.8%; for `O=C(Nc1nc2ccc(S(=O)(=O)N3CCCCC3)cc2s1)c1ccncc1`: -6.5%.
For `Cc1cccc(-c2n[nH]c(=S)n2/N=C/C=C/c2ccco2)c1`, the activity change, negative = inhibition was -98%.
Under `COc1c(/C=N/Nc2ccc(C(=O)O)cc2)c(CCN(C)C(C)=O)cc2c1OCO2` stands -95.6%; under `CC1CN(c2ccccc2)NC1=O` (centres undefined), 23.1%; under `O=C(NCc1cccs1)c1nc2c(nnn2Cc2ccccc2Cl)c(=O)[nH]1`, -7.82%.
Under `Cc1n[nH]c(C)c1Sc1ccccc1N` stands 54.6%; under `COc1cc(OC)cc(-c2cn[nH]c2N)c1`, -60.4%.
Under `Cc1ccc(N=Nc2c(N)[nH]n3c(=O)cc(C)nc23)cc1` stands -55.4%; under `Cc1nc(NS(=O)(=O)c2ccccc2C)c2c3c(sc2n1)CCC3`, -0.709%.
Consider `CC1CCc2c(sc(NC(=O)c3ccccc3C(=O)O)c2C#N)C1` (centres undefined), for which the activity change, negative = inhibition is -85.9%.
On to `COc1cccc(NC(=O)c2cc(OC)c(OC)c(OC)c2Br)c1`, for which the activity change, negative = inhibition is 4.6%.
Under `CCCCNc1cc(NC(C)=O)cc2cc(OC)c(OC)cc12` stands -66.6%; under `O=S(=O)(Nc1ncnc2sc3c(c12)CCC3)c1cc(F)ccc1F`, 5.9%.
Consider `CCC1(C)OC(=O)NN(c2ccc(C)cc2)C1(C)O` (centres undefined), for which the activity change, negative = inhibition was -35.5%.
Under `Cc1ccc(O)c(-c2cc(C(=O)NCc3ccncc3)[nH]n2)c1` stands -50.3%; under `COc1ccc(-c2cc(C(=O)NN)[nH]n2)cc1OC`, -15.4%; under `Cn1nnc2c[n+](CC(=O)c3ccc(Cl)cc3)cc(Br)c21`, -31%.
Under `O=C(Nc1ccccc1F)c1ccc(Cn2cc(Cl)cn2)cc1` stands -100%.
As to `Cc1cc(-c2n[nH]c(=S)n2-c2ccc(C)c(C)c2)no1`, the activity change, negative = inhibition is -43%.
Turning to `Cc1cccc(-n2c(-c3ccncc3)n[nH]c2=S)c1`, the activity change, negative = inhibition was -2.76%.
Under `Cc1ccc(-n2c([C@@H]3C[C@H]3c3ccccc3)n[nH]c2=S)cc1` stands -34.6%; under `COc1ccc(-c2n[nH]c(=S)n2-c2ccc(C)cc2)cc1OC`, 3.4%; under `COc1cc(/C=N/Nc2ccc(C(F)(F)F)cn2)ccc1O`, -15%.
Under `O=C(Cn1cc(C(F)(F)F)ccc1=O)N/N=C/c1ccc(O)cc1` stands 174%.
